The results in this text go back to PMC7862700, “An all-to-all approach to the identification of sequence-specific readers for epigenetic DNA modifications on cytosine”.

Holding throughout (experiment): DAPPL (digital affinity profiling via proximity ligation, sequencing); 10 mM Tris-HCl pH 7.5, 50 mM NaCl, 1 mM DTT, 4% glycerol, room temperature, 30 min; GST-TFs on glutathione beads, 16-mer random dsDNA library, 0.1% formaldehyde crosslink after washing; high values mean tight binding
What all share (conditions): protein: recombinant; tags: N-terminal GST; dsDNA, one strand shown

Test [1] has as its target T1, FLI1 (Homo sapiens, UniProt Q01543 1-452).
T1 sequence: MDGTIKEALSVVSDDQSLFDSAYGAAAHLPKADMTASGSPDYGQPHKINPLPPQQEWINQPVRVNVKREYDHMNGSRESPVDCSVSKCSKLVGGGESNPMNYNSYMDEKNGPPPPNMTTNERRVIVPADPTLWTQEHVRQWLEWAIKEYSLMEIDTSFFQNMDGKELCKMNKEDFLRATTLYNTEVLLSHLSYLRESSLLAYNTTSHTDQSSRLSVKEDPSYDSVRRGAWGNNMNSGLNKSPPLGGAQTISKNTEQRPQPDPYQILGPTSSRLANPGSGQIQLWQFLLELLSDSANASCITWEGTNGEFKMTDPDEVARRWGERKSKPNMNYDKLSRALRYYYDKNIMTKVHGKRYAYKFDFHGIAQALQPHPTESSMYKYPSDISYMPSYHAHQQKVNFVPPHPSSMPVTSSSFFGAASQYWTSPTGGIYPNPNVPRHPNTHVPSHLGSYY
A digest of the protocol: (§1)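 After expression in yeast as GST fusions, human transcription factors were bound to glutathione beads, DNA-barcoded and mixed with a tag-only sample. The pools were incubated with 200 nmole of a 16-mer random double-stranded DNA library in Tris/NaCl/DTT/glycerol buffer (30 min, room temperature), washed and crosslinked with 0.1% formaldehyde. Proximity ligation with BsaI/T4 ligase ran for 1 h at 37 °C, before PCR amplification and sequencing on an Illumina NextSeq500. Binding signal is a hexamer's read frequency for a factor divided by its frequency for the tag-only sample.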

For test [2], the target named is T2, ELK1 (Homo sapiens, UniProt P19419 1-428).
T2 sequence: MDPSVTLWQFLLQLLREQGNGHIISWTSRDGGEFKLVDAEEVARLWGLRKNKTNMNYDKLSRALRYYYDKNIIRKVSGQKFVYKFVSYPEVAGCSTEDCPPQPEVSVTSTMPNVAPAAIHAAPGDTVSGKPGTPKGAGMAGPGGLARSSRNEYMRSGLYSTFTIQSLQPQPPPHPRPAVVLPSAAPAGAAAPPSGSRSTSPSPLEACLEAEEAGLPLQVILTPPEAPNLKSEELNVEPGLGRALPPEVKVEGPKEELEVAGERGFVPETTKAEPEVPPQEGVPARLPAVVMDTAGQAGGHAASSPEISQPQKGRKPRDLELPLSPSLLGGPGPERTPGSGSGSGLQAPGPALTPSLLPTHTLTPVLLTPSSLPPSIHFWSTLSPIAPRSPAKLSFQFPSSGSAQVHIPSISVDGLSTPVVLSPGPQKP
A digest of the protocol: as §1

For test [3], the target named is T3, GABPA (Homo sapiens, UniProt Q06546 1-454).
T3 sequence: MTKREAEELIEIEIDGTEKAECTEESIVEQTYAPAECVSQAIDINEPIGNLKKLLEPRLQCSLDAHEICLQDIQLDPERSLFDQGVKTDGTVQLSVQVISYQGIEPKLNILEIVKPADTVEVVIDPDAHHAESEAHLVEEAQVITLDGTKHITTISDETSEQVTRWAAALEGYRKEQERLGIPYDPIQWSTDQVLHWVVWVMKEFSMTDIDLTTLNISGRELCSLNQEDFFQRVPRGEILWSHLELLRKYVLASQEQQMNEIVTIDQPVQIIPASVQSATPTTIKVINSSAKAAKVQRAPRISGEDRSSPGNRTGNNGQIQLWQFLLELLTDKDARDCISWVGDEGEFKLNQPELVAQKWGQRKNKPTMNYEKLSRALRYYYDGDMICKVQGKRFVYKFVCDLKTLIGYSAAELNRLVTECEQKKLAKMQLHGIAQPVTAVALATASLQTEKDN
A digest of the protocol:
as §1

Test [4] deals with T4, ERG (Homo sapiens, UniProt P11308 1-479).
T4 sequence: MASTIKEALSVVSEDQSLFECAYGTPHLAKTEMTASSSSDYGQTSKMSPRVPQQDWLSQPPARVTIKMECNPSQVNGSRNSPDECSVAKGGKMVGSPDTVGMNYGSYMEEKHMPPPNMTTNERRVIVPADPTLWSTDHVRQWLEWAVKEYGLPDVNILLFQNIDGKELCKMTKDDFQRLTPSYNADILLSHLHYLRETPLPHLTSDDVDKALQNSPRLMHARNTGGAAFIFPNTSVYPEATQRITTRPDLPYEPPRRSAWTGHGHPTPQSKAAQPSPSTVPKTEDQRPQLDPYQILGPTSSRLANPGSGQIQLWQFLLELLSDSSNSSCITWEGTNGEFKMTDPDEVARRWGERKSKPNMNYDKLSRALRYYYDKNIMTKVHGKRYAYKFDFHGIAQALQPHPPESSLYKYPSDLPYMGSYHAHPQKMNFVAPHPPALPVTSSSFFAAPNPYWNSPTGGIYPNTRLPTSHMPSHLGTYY
In short, it runs like this:
as §1

Test [5] has as its target ELF1 (Homo sapiens, UniProt P32519 1-619). A digest of the protocol:
as §1

In test [6] the target is T5, EHF (Homo sapiens, UniProt Q9NZC4 1-300).
T5 sequence: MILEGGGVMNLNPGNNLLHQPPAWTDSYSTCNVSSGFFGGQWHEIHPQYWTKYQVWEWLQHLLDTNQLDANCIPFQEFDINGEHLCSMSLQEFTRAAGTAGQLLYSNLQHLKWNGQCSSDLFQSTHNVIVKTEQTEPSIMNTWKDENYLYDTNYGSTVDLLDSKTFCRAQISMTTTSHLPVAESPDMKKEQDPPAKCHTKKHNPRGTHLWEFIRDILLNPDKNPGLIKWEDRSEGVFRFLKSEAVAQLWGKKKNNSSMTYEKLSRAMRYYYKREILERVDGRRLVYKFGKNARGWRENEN
In short, it runs like this: as §1

The target of test [7] is SPI1 (Homo sapiens, UniProt P17947 1-270). A digest of the protocol:
as §1

Test [8] has as its target SPIB (Homo sapiens, UniProt Q01892 1-262). A digest of the protocol:
as §1

The target in test [9] is T6, ELK3 (Homo sapiens, UniProt P41970 1-407).
T6 sequence: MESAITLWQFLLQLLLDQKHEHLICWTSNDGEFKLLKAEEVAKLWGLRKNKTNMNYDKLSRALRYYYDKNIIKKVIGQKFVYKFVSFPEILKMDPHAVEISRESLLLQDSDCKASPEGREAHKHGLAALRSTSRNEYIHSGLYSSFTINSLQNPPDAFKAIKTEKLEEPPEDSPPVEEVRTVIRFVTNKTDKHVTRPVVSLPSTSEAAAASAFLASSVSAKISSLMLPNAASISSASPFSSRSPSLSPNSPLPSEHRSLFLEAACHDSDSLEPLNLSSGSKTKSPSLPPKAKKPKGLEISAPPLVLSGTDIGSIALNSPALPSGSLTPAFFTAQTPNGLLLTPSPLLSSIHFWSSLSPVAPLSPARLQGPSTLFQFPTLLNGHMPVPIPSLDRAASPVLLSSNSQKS
A digest of the protocol: as §1

Sequence of SPIB (Q01892 whole entry): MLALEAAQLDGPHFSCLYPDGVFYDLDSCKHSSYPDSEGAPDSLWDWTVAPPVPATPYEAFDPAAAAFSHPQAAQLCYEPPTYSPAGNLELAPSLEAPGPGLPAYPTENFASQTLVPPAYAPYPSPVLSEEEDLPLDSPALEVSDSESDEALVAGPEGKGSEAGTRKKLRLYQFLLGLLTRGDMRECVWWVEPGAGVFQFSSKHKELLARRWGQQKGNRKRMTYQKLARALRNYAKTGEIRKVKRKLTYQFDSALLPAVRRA
Sequence of ELF1 (P32519 whole entry): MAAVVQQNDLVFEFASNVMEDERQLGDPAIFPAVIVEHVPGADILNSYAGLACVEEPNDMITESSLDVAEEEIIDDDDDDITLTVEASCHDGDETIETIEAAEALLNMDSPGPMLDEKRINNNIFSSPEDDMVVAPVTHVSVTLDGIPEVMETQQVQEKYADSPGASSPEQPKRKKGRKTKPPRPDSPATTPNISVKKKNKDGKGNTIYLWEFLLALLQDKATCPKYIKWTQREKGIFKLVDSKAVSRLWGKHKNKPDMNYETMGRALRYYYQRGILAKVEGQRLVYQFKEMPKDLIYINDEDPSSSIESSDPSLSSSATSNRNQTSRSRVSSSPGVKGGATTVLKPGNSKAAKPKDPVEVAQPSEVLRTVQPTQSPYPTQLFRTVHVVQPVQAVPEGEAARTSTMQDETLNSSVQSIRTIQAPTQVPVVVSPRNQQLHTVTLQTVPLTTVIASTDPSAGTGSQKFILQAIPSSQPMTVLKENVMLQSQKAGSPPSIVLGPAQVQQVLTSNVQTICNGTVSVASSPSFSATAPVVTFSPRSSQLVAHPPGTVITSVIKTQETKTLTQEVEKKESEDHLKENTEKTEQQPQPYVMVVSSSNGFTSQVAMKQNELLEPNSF

On to TTGGGG, for which the binding signal was 1.4 fold enrichment (6-mer frequency, TF over GST control) in test [1]; 1.24 fold enrichment (6-mer frequency, TF over GST control) in [2]; 1.33 fold enrichment (6-mer frequency, TF over GST control) in test [3]; 1.21 fold enrichment (6-mer frequency, TF over GST control) in test [4]; 1.32 fold enrichment (6-mer frequency, TF over GST control) in test [5]; 1.27 fold enrichment (6-mer frequency, TF over GST control) in test [6]. The binding signal in test [7] is 1.26 fold enrichment (6-mer frequency, TF over GST control); in test [8] it was 1.15 fold enrichment (6-mer frequency, TF over GST control); in [9] it was 1.31 fold enrichment (6-mer frequency, TF over GST control).

Turning to TACATA, the binding signal in test [1] is 1.18 fold enrichment (6-mer frequency, TF over GST control); in test [2] it was 1.19 fold enrichment (6-mer frequency, TF over GST control); in test [3], 1.22 fold enrichment (6-mer frequency, TF over GST control); in [4], 1.24 fold enrichment (6-mer frequency, TF over GST control); in test [5] it was 1.18 fold enrichment (6-mer frequency, TF over GST control); in test [6], 1.17 fold enrichment (6-mer frequency, TF over GST control). The binding signal was 1.15 fold enrichment (6-mer frequency, TF over GST control) in [7]; 1.22 fold enrichment (6-mer frequency, TF over GST control) in [8]; 1.19 fold enrichment (6-mer frequency, TF over GST control) in test [9].

As to CTGCGC, the binding signal in test [1] is 1.18 fold enrichment (6-mer frequency, TF over GST control); in test [2], 1.4 fold enrichment (6-mer frequency, TF over GST control); in test [3], 1.34 fold enrichment (6-mer frequency, TF over GST control); in test [4] it was 1.37 fold enrichment (6-mer frequency, TF over GST control); in [5] it was 1.45 fold enrichment (6-mer frequency, TF over GST control); in test [6], 1.4 fold enrichment (6-mer frequency, TF over GST control). Moreover, the binding signal was 1.31 fold enrichment (6-mer frequency, TF over GST control) in test [7]; 1.34 fold enrichment (6-mer frequency, TF over GST control) in [8]; 1.22 fold enrichment (6-mer frequency, TF over GST control) in test [9].

As for ATATCT, the binding signal in test [1] was 1.25 fold enrichment (6-mer frequency, TF over GST control); in test [2], 1.19 fold enrichment (6-mer frequency, TF over GST control); in test [3], 1.26 fold enrichment (6-mer frequency, TF over GST control); in [4] it was 1.21 fold enrichment (6-mer frequency, TF over GST control); in test [5] it was 1.21 fold enrichment (6-mer frequency, TF over GST control); in test [6] it was 1.17 fold enrichment (6-mer frequency, TF over GST control). Also, the binding signal was 1.16 fold enrichment (6-mer frequency, TF over GST control) in [7]; 1.21 fold enrichment (6-mer frequency, TF over GST control) in test [8]; 1.15 fold enrichment (6-mer frequency, TF over GST control) in test [9].

Consider TAAGTT, for which the binding signal in [1] was 1.23 fold enrichment (6-mer frequency, TF over GST control); in test [2], 1.39 fold enrichment (6-mer frequency, TF over GST control); in [3] it was 1.33 fold enrichment (6-mer frequency, TF over GST control); in test [4], 1.25 fold enrichment (6-mer frequency, TF over GST control); in test [5] it was 1.3 fold enrichment (6-mer frequency, TF over GST control); in test [6] it was 1.38 fold enrichment (6-mer frequency, TF over GST control). In addition, the binding signal in [7] is 1.31 fold enrichment (6-mer frequency, TF over GST control); in test [8] it was 1.35 fold enrichment (6-mer frequency, TF over GST control); in test [9] it was 1.27 fold enrichment (6-mer frequency, TF over GST control).

As to TTAATT, the binding signal in test [1] is 1.38 fold enrichment (6-mer frequency, TF over GST control); in test [2] it was 1.34 fold enrichment (6-mer frequency, TF over GST control); in test [3], 1.42 fold enrichment (6-mer frequency, TF over GST control); in [4], 1.32 fold enrichment (6-mer frequency, TF over GST control); in [5] it was 1.37 fold enrichment (6-mer frequency, TF over GST control); in test [6] it was 1.39 fold enrichment (6-mer frequency, TF over GST control). Further, the binding signal is 1.38 fold enrichment (6-mer frequency, TF over GST control) in test [7]; 1.36 fold enrichment (6-mer frequency, TF over GST control) in test [8]; 1.54 fold enrichment (6-mer frequency, TF over GST control) in test [9].

In the case of ACTCTT, the binding signal was 1.17 fold enrichment (6-mer frequency, TF over GST control) in [1]; 1.24 fold enrichment (6-mer frequency, TF over GST control) in test [2]; 1.22 fold enrichment (6-mer frequency, TF over GST control) in test [3]; 1.24 fold enrichment (6-mer frequency, TF over GST control) in test [4]; 1.25 fold enrichment (6-mer frequency, TF over GST control) in [5]; 1.2 fold enrichment (6-mer frequency, TF over GST control) in test [6]. Besides, the binding signal in [7] was 1.19 fold enrichment (6-mer frequency, TF over GST control); in test [8] it was 1.25 fold enrichment (6-mer frequency, TF over GST control); in [9] it was 1.47 fold enrichment (6-mer frequency, TF over GST control).
